A selection: hits, their analogues and other compounds. The true share with any hit is near 2.2%.
HIF act: HIF pathway transcriptional activators, primary screen, cell-based, U2OS HRE-luciferase, luminescence | U2OS HRE-luciferase reporter; normalized: DMSO 0%, desferrioxamine 100% | activation, % at 7.5 µM (by protocol) | actives 0.32% (n = 300,000) | AID 1910, 2009;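 active = mean activation of at least 10% of the iron chelator positive control signal, with at least half of replicates also reaching 10%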
CHT PAM: CHT positive allosteric modulators, primary screen, cell-based, membrane potential dye, choline EC20. CHT-expressing cells; stronger effect = higher value; LV-AA mutant CHT in HEK293 cells. B-score at 10 µM. actives 0.49% (n = 310,000);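 active = initial fluorescence not abnormally high and integrated response B-score, plate-corrected, over 3 SD above library mean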
Target sequence (Q9GZV3 whole entry, looked up): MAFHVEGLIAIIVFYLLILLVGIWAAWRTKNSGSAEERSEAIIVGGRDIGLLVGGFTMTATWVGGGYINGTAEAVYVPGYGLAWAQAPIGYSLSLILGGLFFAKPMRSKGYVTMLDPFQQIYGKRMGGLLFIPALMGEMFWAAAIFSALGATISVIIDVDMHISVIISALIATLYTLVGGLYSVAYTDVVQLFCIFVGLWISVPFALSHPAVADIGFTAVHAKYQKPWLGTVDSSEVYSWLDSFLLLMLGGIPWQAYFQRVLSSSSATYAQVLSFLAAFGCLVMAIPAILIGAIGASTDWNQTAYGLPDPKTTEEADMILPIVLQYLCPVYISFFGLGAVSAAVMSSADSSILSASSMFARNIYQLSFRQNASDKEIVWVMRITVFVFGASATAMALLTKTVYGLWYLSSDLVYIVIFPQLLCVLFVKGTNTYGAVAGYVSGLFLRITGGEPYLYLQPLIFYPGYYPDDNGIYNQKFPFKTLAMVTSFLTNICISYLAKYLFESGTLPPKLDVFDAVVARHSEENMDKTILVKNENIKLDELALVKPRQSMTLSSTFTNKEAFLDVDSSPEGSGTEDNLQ
Platelet DG rel: inhibitors of platelet dense granule secretion, primary screen, cell-based, MLPCN, human platelets | actives 0.22% (n = 300,000) | AID 1663, 2009 | inhibition, %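 (compounds screened at 7.5 µM in platelet-rich plasma)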 | human platelet-rich plasma, SFLLRN dense granule ATP release, luminescence;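 active = mean replicate score, as percent of positive control, at or above 50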
CHT block: inhibitors of human choline transporter CHT; High affinity choline transporter 1 (Homo sapiens), Q9GZV3; CHT-expressing cells, membrane potential dye, choline response; stronger effect = lower value; B-score at 10 µM; actives 0.86% (n = 310,000); AID 488975, 2010;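 active = B-score over 3 SD under the library average, and starting fluorescence ratio not unusually high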;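 note: choline stimulus applied at its EC90 after an EC20 pre-addition; B-score computed on integrated fluorescence ratio after choline addition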
AI-2 QS mod: Vibrio harveyi AI-2 quorum sensing modulators, primary screen, JMH597 strain, luminescence/OD600 ratio. Vibrio harveyi JMH597 AI-2 luminescence/OD600 ratio, 9 h; stronger effect = lower value; strain lacks LuxN and CqsS sensors; 0 = neutral-control median. activity change, % at 7.5 µM. actives 0.4% (n = 300,000). AID 2094, 2009; in the data active = activity change below about -75%, passing the limit was not always enough;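 note: luminescence divided by OD600 gain over 9 h not by final OD600 alone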
VLA-4 inh: inhibition in human VLA-4 binding assay, primary screen, VLA-4 allosteric modulator project, MLPCN library, flow cytometry, VLA-4 expressing cells | Integrin alpha-4 (Homo sapiens), P13612 | ligand binding flow cytometry | inhibition, % (about 7 µM as worked out from the volumes in the protocol) | actives 0.2% (n = 330,000) | AID 2557, 2010; in the data active = inhibition above about 50%
CHT act confirm: CHT activators, confirmation, cell-based, membrane potential dye, duplicate; AID 504833, 2011; activation, % at 10 µM; actives 91% (n = 2,500); shares compounds with CHT PAM; CHT-expressing cells, membrane potential dye fluorescence (FDSS); % of choline EC20–EC90 response window; HEK293 expressing CHT LV-AA mutant; choline added at its EC20;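 active = primary screen active, with duplicate mean activation above negative control mean plus 3 SD, cut at about 11% in these data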
HEK293 MP dye: membrane potential response in parental HEK293 cells, counter-screen for CHT activator project, cell-based, membrane potential dye; shares compounds with CHT PAM; membrane potential dye fluorescence (FDSS); measured after EC20 choline addition; ratio readout change at 10 µM, hits read low; actives 62% (n = 2,500);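 active = duplicate-averaged ratio beyond 3 SD from buffer wells, up or down, though filed actives are nearly all decreases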
Starred values were filed as active, the others as inactive; i = inactive; ? = inconclusive; · = no result given.

SMILES	HIF act	CHT PAM	Platelet DG rel	CHT block	AI-2 QS mod	VLA-4 inh	CHT act confirm	HEK293 MP dye
CCN(C(=O)COC(=O)c1ccc([N+](=O)[O-])o1)c1cccc2ccccc12	·	·	·	·	·	25.4	·	·
CC(=O)O[C@@H]1[C@@H](OC(C)=O)[C@H](n2ccc3cc([N+](=O)[O-])ccc32)OC[C@@H]1OC(C)=O	0.4	i	1.0	i	7.2	2.8	·	·
CCOC(=O)C1=C(c2ccccc2)NC(=O)NC1c1ccc(O)c(Cl)c1 (stereo not drawn)	?	29.6*	2.5	i	9.8	-3.8	197.9*	i
CC1(C)CC(C(CCN(Cc2ccccc2)C(=O)c2ccco2)c2ccc(F)cc2)CCO1 (stereo not drawn)	-0.4	9.68*	-0.9	i	5.1	-73.7	55.6*	i
COc1cc(NS(C)(=O)=O)ccc1Nc1c2ccccc2nc2ccccc12	·	8.29*	·	i	·	-8.5	13.3*	-54*
Cc1ccc(C2C(C#N)=C(N)Oc3cc(N)ccc32)cc1 (stereo not drawn)	-1.0	i	11.5	i	16.2	-26.4	·	·
CCn1c(C)[n+](Cc2ccccc2)c2ccc(C(=O)OC)cc21	-0.1	10.3*	-1.0	i	11.0	-0.1	27.4*	-66.9*
COC(=O)CCCC1=CC2=C(c3ccccc3)C(=O)C(C)(OC(=O)C3CCCC3)C(=O)C2=CN1Cc1ccco1 (stereo not drawn)	-0.2	9.08*	3.0	i	31.1	22.3	47.3*	i
O=C(Cn1c(-c2ccccc2)c[n+]2ccsc12)c1ccc([N+](=O)[O-])cc1	1.0	8.56*	2.2	i	34.6	1.2	65.9*	-61.3*
O=C(Cc1ccc(Br)cc1)OCC(=O)N1CCCCCC1	·	·	·	·	·	4.9	·	·
CCOC(=O)C1(CCOc2ccccc2)CCN(Cc2ccc3nonc3c2)CC1	-1.5	6.41*	-0.9	i	3.6	0.0	6.3	i
COc1ccccc1NS(=O)(=O)c1ccc(-c2cnc(C3CC3)o2)cc1	-0.5	i	1.5	i	6.9	9.6	23.5*	i
CCCCNC(=O)N1CCN(c2ccnc3cc(Cl)ccc23)CC1	-1.9	i	10.0	i	1.4	-0.3	57.9*	-61.5*
COc1ccc2c(c1)c(C(O)CN1CCN(Cc3ccc4c(c3)OCO4)CC1)c(C)n2C (stereo not drawn)	-0.3	i	10.9	i	61.2	14.1	·	·
Cc1cccc(Cn2c(Cc3ccccc3)nc3ccccc32)c1	-0.4	9.83*	-8.6	i	14.6	2.6	4.9	i
COc1ccc(-n2nc(C(=O)NCC(=O)NCCCN3CC(C)CC(C)C3)c3ccccc3c2=O)cc1Cl (stereo not drawn)	0.2	7.66*	0.7	i	13.5	15.4	43.1*	-46.9*
CSc1nc(SCC(=O)NCC2CCCO2)c2c3c(sc2n1)CN(C)CC3 (stereo not drawn)	0.2	6.52*	0.1	i	6.0	-3.4	36.3*	-50.4*
CC(C)c1nc(N2CCN(C(=O)c3ccco3)CC2)c(C#N)c2c1COC(C)(C)C2	0.0	6.64*	20.1	i	14.8	7.8	22.8*	i
COC(=O)c1ccccc1NC(=O)CN1CCN(C23CC4CC(CC(C4)C2)C3)CC1	-0.5	6.87*	-1.2	i	18.7	0.6	30.3*	i
Cc1cc(C)c(S(=O)(=O)Nc2ccc(C(=O)O)cc2)cc1S(=O)(=O)Nc1ccc(C(=O)O)cc1	0.2	i	0.2	i	20.4	0.9	·	·
Cc1ccc(C)c(S(=O)(=O)N2CCN(C(=O)c3cc(S(=O)(=O)NCc4ccccc4)ccc3C)CC2)c1	0.2	i	-9.5	i	1.9	-7.6	22.0*	i
Nc1ccnc(=O)[nH]1	-0.1	i	12.3	i	11.0	5.6	·	·
COc1ccc2c3c(cccc13)C(=O)N(O)C2=O	-0.5	i	-0.5	i	44.5	7.1	40.9*	-30.5*
COc1cc(Cl)c(C)cc1NC(=O)CSc1sc2c(O)cc(=O)[nH]c2c1C#N	-0.6	i	5.3	i	43.2	-0.6	·	·
COc1ccc(C(C)n2c(C)c3c(C)nnc(C)c3c2C)cc1 (stereo not drawn)	-0.1	6.61*	8.6	i	16.3	-9.4	55.7*	-44.9*
SMILES	HIF act	CHT PAM	Platelet DG rel	CHT block	AI-2 QS mod	VLA-4 inh	CHT act confirm	HEK293 MP dye
O=c1c2ccccc2c(/C=N/c2n[nH]c(CCCO)n2)c(O)n1-c1ccccc1Cl	-0.2	i	11.1	i	19.2	-7.2	·	·
COc1ccc(Br)cc1CN(C)CC(=O)Nc1c(Cl)cccc1Cl	-0.4	i	3.2	i	7.8	-11.1	6.7	i
CCCCN(C(=O)NCCCCCCNC(=O)N(CCCC)C1CCS(=O)(=O)C1)C1CCS(=O)(=O)C1 (stereo not drawn)	0.3	i	8.5	i	4.6	13.0	·	·
Cc1cc(C)n(-c2nc(SCCN(C)C)c3c4c(sc3n2)COC(C)(C)C4)n1	-0.7	i	-1.3	i	15.7	8.0	40.8*	-45*
CCC1(c2ccccc2)NC(=O)N(CC(=O)NCc2ccncc2)C1=O (stereo not drawn)	0.6	i	-10.2	i	27.1	-0.3	·	·
COc1ccc(-c2csc3nc(C)nc(N4CCCCC4)c23)cc1OC	0.3	i	4.7	i	11.8	17.2	26.7*	i
CCOc1ccccc1C1CC(=O)Nc2cc(C)c(C)cc21 (stereo not drawn)	1.5	i	-4.0	i	24.4	-0.3	·	·
Nc1nc(F)nc2c1ncn2[C@@H]1O[C@H](CO)[C@@H](O)[C@@H]1O	-0.1	i	1.8	i	-13.4	18.7	·	·
CCOCCCNc1nc(C(F)(F)F)nc2c1nnn2Cc1ccccc1Cl	-4.1	i	1.1	i	15.1	10.9	·	·
COc1cc(CC(NC(C)=O)C(=O)NC2CCN(S(=O)(=O)c3ccc(NC(C)=O)cc3)CC2)cc(OC)c1 (stereo not drawn)	-7.5	i	-6.0	i	18.4	17.9	·	·
COc1ccc(-c2nc3cccc(C)n3c2NCC2CCCO2)cc1O (stereo not drawn)	3.2	i	4.3	i	1.4	-1.5	53.6*	-57.4*

High-throughput results: PubChem, several laboratories
